Assay results reported in PubChem BioAssay (EPA / NIEHS).
The source made the active and inactive calls. How the source made its calls: active means hit-call score of the fitted dose curve at least 0.9, where 1 is the maximum; inactive means score below 0.9.

These molecules were tested on succinate dehydrogenase complex iron sulfur subunit B (SDHB), SDHB (gene 6390) (assay: LTEA_HepaRG_SDHB: Life Technologies and Expression Analysis (LTEA) Assay for succinate dehydrogenase complex iron sulfur subunit B (SDHB) using HepaRG (AID 2283528)). Details: mRNA level, 48 h; actives raise or lower the signal.
Description: LTEA_HepaRG is a cell based, multiplexed-readout assay that uses HepaRG, a human liver cell line, with measurements taken at 48 hours after chemical dosing on a 96-well plate.LTEA_HepaRG_SDHB is one of 102 assay component(s) measured in the LTEA HepaRG cell culture assay. It is a marker of Cell proliferation, survival, death.Data from the assay component LTEA_HepaRG_SDHB was analyzed into 1 endpoint. This assay endpoint, LTEA_HepaRG_SDHB, was analyzed with bidirectional fitting relative to DMSO as the negative control and baseline of activity. Using a type of inducible reporter, measures of mRNA induction for gain or loss-of-signal activity can be used to understand regulation of transcription factor activity. To generalize the intended target to other relatable targets, this assay endpoint is annotated to the oxidoreductase intended target family, where the subfamily is ubiquinone.
A total of 1060 chemcials from the ToxCast library were tested in eight-point concentration-response experiments. Cell culture and cytotoxicity assays were conducted at Thermo Fisher Scientific's Custom Services facility (Madison, WI). A single lot of human HepaRG cells (Thermo Fisher Scientific, Frederick, MD) was used for the cell culture experiments. 96-well format collagen type I coated plates of human HepaRG cells were prepared using established methods. Briefly, cryopreserved HepaRG cells were thawed, plated at a density of approximately 100,000 cells/well in HepaRG Thaw, Plate, and General Purpose media (HPRG770, Thermo Fisher Scientific), and incubated for 48 hours. 0.5% DMSO was selected as vehicle control to balance the requisite need of DMSO in HepaRG cultures to maintain differentiation (for example, baseline metabolism, proportions of hepatocytes vs. cholangiocytes), while enabling further hepatic receptor pathway activation (for example, PXR and CAR) in response to chemical exposure. 48 hours after plating, the culture medium was replaced with HepaRG Serum-Free Incudtion Media. Cells were exposed to each test chemical in duplicate and maintained in CO2 incubators for another 48 hours. Chemical plates were thawed to room temperature and 200x concentrations of treatment groups were prepared. 8-point conentration-reponse curves were made with the highest exposure at 100 uM, followed by half-log dilutions, all in 0.5% DMSO. Each test plate contained variouse controls, induction positive controls (1mM phenobarbital), cytotoxicity positive controls ([…] aflatoxin B1), vehicle controls (0.5% DMSO), and total lysis controls (0.5% DMSO). Cell morphology images were taken using an Essen IncuCyte FLR automated microscope, with six 96-well plates imaged in about 24 minutes. Images were captured and exported and JPEG files. Spent culture media was transfered to black-well plates for the LDH assay, and remaining media was sorted at -80 C for later use. Cells were treated with RLT buffer and frozen until shipped for gene expression analysis. Total RNA was isolated from the cell suspension in 75 uL of Buffer RLT (Qiagen, Germantown, MD 20874) by Quintiles/Expression Analysis (Durham, NC) using a custom isolation procedure. Total RNA from each plate well was transferred to a preamplification plate. Fluidigm's 96.96 Dynamic ArrayTM (Fluidigm, Amsterdam, the Netherlands) technology was used for gene expression analyses by quantitative reverse transcription polymerase chain reaction (qRT-PCR, performed by Quintiles/Expression Analysis, Durham, NC)89. Standard TaqManTM Assays (Applied Biosystems/ThermoFisher Scientific, Foster City, CA) were used to assess the expression of 93 genes selected based on their selectivity and sensitivity to important hepatic receptors known to be modulated by environmental chemicals; importance in human hepatocyte functionality; and hepatotoxicity. […]

Question: `Cc1ccccc1O` was tested. Which outcome did it give?
Answer: inactive

Question: Which outcome does the source give for `CC(C)(c1ccccc1)c1ccc(O)cc1` here?
Answer: inactive

Question: For `O=C(NC(=O)c1cc(F)c(F)cc1Cl)Nc1cc(F)ccc1N1CCC(C(=O)O)CC1`, which outcome is on record?
Answer: inactive

Question: `O=NN(c1ccccc1)c1ccccc1` was tested. Which outcome did it give?
Answer: inactive

Question: `CCOP(=S)(OCC)SCSC(C)(C)C` was tested. Which outcome did it give?
Answer: inactive

Question: For `O=C(NC(=O)c1c(F)cccc1F)Nc1cc(Cl)c(OC(F)(F)C(F)F)c(Cl)c1`, which outcome is on record?
Answer: inactive

Question: How did the outcome turn out when `ClC1=C(Cl)[C@]2(Cl)[C@@H]3[C@@H](Cl)[C@H]4O[C@H]4[C@@H]3C1(Cl)C2(Cl)Cl` was run?
Answer: inactive

Question: Which outcome does the source give for `CCCCCCCCCC[N+](C)(C)CCCCCCCCCC` here?
Answer: inactive

Question: How did the outcome turn out when `CCC(=O)O[C@H]1CC[C@H]2[C@@H]3CCC4=CC(=O)CC[C@]4(C)[C@H]3CC[C@]12C` was run?
Answer: inactive

Question: For `CCOC(=O)C(O)(c1ccc(Cl)cc1)c1ccc(Cl)cc1`, which outcome is on record?
Answer: inactive

Question: `Nc1ccc(-c2ccc(N)cc2)cc1` was tested. Which outcome did it give?
Answer: inactive

Question: How did the outcome turn out when `Clc1ccc(Cl)cc1` was run?
Answer: inactive

Question: For `CC#Cc1cc(C)nc(Nc2ccccc2)n1`, which outcome is on record?
Answer: inactive

Question: Which outcome does the source give for `ClC(Cl)=C(c1ccc(Cl)cc1)c1ccc(Cl)cc1` here?
Answer: inactive

Question: `CCC(C)(c1ccc(O)cc1)c1ccc(O)cc1` was tested. Which outcome did it give?
Answer: inactive

Question: For `CCOCCOC(C)=O`, which outcome is on record?
Answer: inactive

Question: Which outcome does the source give for `COc1ccc(O)c(C(C)(C)C)c1` here?
Answer: inactive

Question: With `Oc1c(Cl)c(Cl)c(Cl)c(Cl)c1Cl` as the molecule, how does the AC50 read?
Answer: 2.04 µM (active)

Question: For `CN(C)CCO`, which outcome is on record?
Answer: inactive

Question: For `Cc1ccccc1CO[C@@H]1C[C@@]2(C(C)C)CC[C@]1(C)O2`, which outcome is on record?
Answer: inactive

Question: `C[C@]12CCC(=O)C=C1CC[C@@H]1[C@@H]2CC[C@@]2(C)[C@H]1CC[C@]2(C)O` was tested. Which outcome did it give?
Answer: inactive

Question: `Oc1ccc(Cl)cc1Cl` was tested. Which outcome did it give?
Answer: inactive

Question: Which outcome does the source give for `Cc1cc(O)ccc1Cl` here?
Answer: inactive

Question: How did the outcome turn out when `Clc1ccc(C(c2ccccc2Cl)C(Cl)(Cl)Cl)cc1` (stereo not given) was run?
Answer: inactive

Question: `O=C(N[C@H]1CN2CCC1CC2)c1cc2ccoc2cn1` was tested. Which outcome did it give?
Answer: inactive

Question: `C=CC(N)=O` was tested. Which outcome did it give?
Answer: inactive

Question: How did the outcome turn out when `ClC1=C(Cl)[C@]2(Cl)[C@@H]3[C@@H]4C[C@@H]([C@H]5O[C@@H]45)[C@@H]3[C@@]1(Cl)C2(Cl)Cl` was run?
Answer: inactive

Question: Which outcome does the source give for `C[C@]12CCC(=O)C=C1CC[C@@H]1[C@@H]2CC[C@]2(C)C(=O)CC[C@@H]12` here?
Answer: inactive

Question: For `CC(C)C(=O)OCC(C)(C)C(OC(=O)C(C)C)C(C)C` (stereo not given), which outcome is on record?
Answer: inactive

Question: Which AC50 does the source give for `O=C(O)C(F)(F)C(F)(F)C(F)(F)C(F)(F)C(F)(F)C(F)(F)C(F)(F)C(F)(F)C(F)(F)F` here?
Answer: 88.9 µM (active)

Question: With `Oc1ccc(C(c2ccc(O)cc2)(C(F)(F)F)C(F)(F)F)cc1` as the molecule, how does the outcome read?
Answer: inactive

Question: Which outcome does the source give for `CO/C=C(/C(=O)OC)c1ccccc1COc1cccc(C(F)(F)F)n1` here?
Answer: inactive

Question: For `ClC1=C(Cl)[C@]2(Cl)[C@@H]3[C@H]4C[C@H]([C@@H]5O[C@H]45)[C@@H]3[C@@]1(Cl)C2(Cl)Cl`, which outcome is on record?
Answer: inactive

Question: Which AC50 does the source give for `NS(=O)(=O)C(F)(F)C(F)(F)C(F)(F)C(F)(F)C(F)(F)C(F)(F)C(F)(F)C(F)(F)F` here?
Answer: 4.97 µM (active)

Question: How did the outcome turn out when `Cc1cccc(C)c1N` was run?
Answer: inactive

Question: `CC(c1ccc(O)cc1)(c1ccc(O)cc1)c1ccc(O)cc1` was tested. Which AC50 did it give?
Answer: 50 µM (active)

Question: How did the outcome turn out when `CCCN(CCC)N=O` was run?
Answer: inactive

Question: For `C=CC(=O)NCNC(=O)C=C`, which outcome is on record?
Answer: inactive

Question: With `CC1=C2C[C@H]3[C@@H](CC=C4C[C@@H](O)CC[C@@]43C)[C@@H]2CC[C@]12O[C@@H]1C[C@H](C)CN[C@H]1[C@H]2C` as the molecule, how does the outcome read?
Answer: inactive

Question: Which outcome does the source give for `CCNc1nc(NC(C)C)nc(SC)n1` here?
Answer: inactive
